This is a sample that favours compounds with a hit; in the whole collection about 19% have one here.
HT1080 IDH1KD tx = toxicity to HT-1080 IDH1 knockdown cells (counter line); HT-1080 IDH1 knockdown viability, ATP luminescence, 48 h; Potency, µM (top dose mostly 46.1 µM), without a hit: at the top dose activity, negative = toxicity, hits mostly cytotoxic; hit rate 2% among 360,000;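 note: potency is the fitted concentration of half-maximal effect; 0% = DMSO wells and -100% = cell-free medium wells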
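Knockdown cells (IDH1KD HT-1080) received compounds 2 h after plating at 750 cells/well and were kept 48 h at 37 °C in 5% FBS RPMI. A CellTiter-Glo luminescence read gave % activity for curve fitting.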
IL1B secr inh = inflammasome signaling inhibition, IL-1 beta readout. THP-1 LPS/ATP IL-1B secretion, AlphaLISA, 16 h; active compounds read low. activity change, % at 57.5 µM. hit rate 4.7% among 360,000. AID 743279; in the data active = activity change below about -50%; inconclusive = mostly about -30% to -49%
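Secreted IL-1B measured by AlphaLISA bead assay after 16 h compound exposure of THP-1 cells; compounds (final up to 57.5 uM) added 1 h before LPS (250 ng/mL) and ATP (1.25 mM) stimulation; lower signal means less secretion.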
TDP1 cell noCPT = qHTS for Inhibitors of human tyrosyl-DNA phosphodiesterase 1 (TDP1): qHTS in cells in absence of CPT. DT40 Tdp1-/- hTDP1 cells, no CPT, ATP luminescence, 48 h. Potency, µM (top dose mostly 46.2 µM), for inactives: at the highest dose activity change, negative = growth inhibition, hits mostly inhibitors. hit rate 15% among 420,000. AID 686978, 2013; note: potency is the fitted concentration of half-maximal effect; nearly all actives have a fitted effect of over 55% in size
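Growth kinetics read by CellTiter-Glo luminescence after ≥48 hr at 37 °C. Cells: DT40 Tdp1-/- stably carrying human TDP1, 400 per well, compound exposure in the absence of CPT (DMSO vehicle).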
DT40 TDP1 CPT = growth inhibition of DT40 Tdp1-/-;hTDP1 cells with camptothecin (screen for TDP1 inhibitors); chicken DT40 Tdp1-/-;hTDP1 cells + 20 nM CPT, ATP luminescence, 48 h; Potency, µM (highest dose often 46.2 µM), for inactives: top-dose activity change, negative = growth inhibition, hits mostly inhibitors; hit rate 12% among 420,000; AID 686979; note: potency is the fitted concentration of half-maximal effect; nearly all actives have a fitted effect of over 55% in size
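Cell growth measured by CellTiter-Glo luminescence after a minimum 48 h, 37 C compound exposure with 20 nM CPT in Tdp1-knockout DT40 cells stably expressing hTDP1, seeded 400/well; qHTS titration format.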
HT1080-NT tox = kills 2HG-producing HT-1080-NT fibrosarcoma cells. Potency, µM (series often up to 46.1 µM), for the others: at the top dose activity, negative = less viability, hits mostly cytotoxic. HT-1080-NT fibrosarcoma viability, CellTiter-Glo ATP luminescence, 48 h. hit rate 1.6% among 360,000. AID 686970;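 note: NT is the 2HG producing partner of a matched IDH1 knockdown line; potency is the fitted concentration of half-maximal effect; 0% = DMSO-treated cells and -100% = media-only wells without cells; nearly all actives have a fitted effect of over 55% in size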
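HT-1080-NT; 750 cells/well; 5% FBS RPMI; 48 h compound, 37 degrees C; CellTiter-Glo luminescence; curve fitting and curve-class assignment.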
* hit, by the source's call; i = inactive; ? = inconclusive; . = no result given; [ ] = remark or other dose. Unless noted, calls come from the whole dose curve; as a rule, active = well fitted curve in the direction sought with a large enough effect; inconclusive = small, poorly fitted or top-dose-only effect, or another doubt; inactive = no such curve, though single readings can be large; an effect the other way counts as inactive or inconclusive. Unless noted, % is set by controls: 0 for no effect and ±100 for the full control effect.

SMILES	HT1080 IDH1KD tx	IL1B secr inh	TDP1 cell noCPT	DT40 TDP1 CPT	HT1080-NT tox
COc1cc(CN2CCOc3ccc(CN4CCC(O)(c5cccnc5)CC4)cc3C2)ccc1F	.	.	?	7%[9.04 µM]	.
Cc1cc(Cl)ccc1NC(=S)NCC(C)C	-1%	-4	29µM*	?	2%
Cc1nc2ccccc2c(=O)n1NCc1cc(Br)cs1	6%	0	15µM*	?	1%
CCOC(=O)C(C)(C)Sc1nc2c(cnn2-c2ccc(Cl)cc2)c(=O)[nH]1	-13%	40	?	?	-7%
CC(C)c1ccc(NC(=S)Nc2ccc3[nH]c(=O)[nH]c3c2)cc1	7%	-2	4%	-3%	6%
CCC(C(=O)NC1CC1)n1nc(C)c2c(C)n(-c3ccc(C)cc3)nc2c1=O (configuration not stated)	-4%	28	10%	5%	-3%
COc1cc(C2=N/C(=C\c3ccccc3)C(=O)O2)cc(OC)c1OC	.	.	-4%[9.04 µM]	-21%[9.04 µM]	.
CCOC(=O)C1=NN(c2cccc(Cl)c2)C2=NC(C)=C(C(=O)OC)C(c3cccs3)N12 (configuration not stated)	-17%	-5	-16%	0%	-6%
CCOC(=O)c1c(C)n(C)c2ccc(OCC(O)Cn3nc(C)c(Br)c3C)cc12 (configuration not stated)	-1%	-6	18µM*	21µM*	-4%
Cc1cccc(C(=O)NCC(=O)NC(C)c2ccc(-n3ccnc3)cc2)c1 (configuration not stated)	1%	-24	-29%	1%	-7%
CC(/C=N\NC(=O)c1ccc2c(c1)OCO2)c1ccccc1 (configuration not stated)	-1%	17	8%	-20%	4%
C#CCNC(=O)C[C@@H]1C[C@@]2(C(=O)OCC)CCCC=C2N(Cc2ccccc2)C1=O	1%	-9	-18%	-13%	13%
Cc1cccc(C(=O)N2CCC(=O)N(C(COCc3ccc(Cl)cc3)Cc3ccccc3)CC2)c1 (configuration not stated)	-18%	-28	21µM*	21µM*	-16%
CC1(C(=O)Nc2cccc3cccnc23)CCN1Cc1cccc2c1OCO2 (configuration not stated)	?	-23	15µM*	?	6.5µM*
COc1cc([C@H]2Oc3c(OC)cc(CCCO[C@@H]4O[C@H](CO)[C@@H](O)[C@H](O)[C@H]4O)cc3[C@@H]2CO)ccc1O	4%	5	4%	-6%	0%
FC(F)(F)c1ccnc(NCc2ccc(Cl)cc2)n1	-3%	-55*	-29%	-16%	-9%
CCOC(=O)c1c(S(=O)(=O)NCC(=O)N(C)c2ccc(C)cc2)c(C)n(C)c1C	.	.	-14%	-26%	.
CCN(CC)c1ccc(CN2CCC(C(=O)NCc3ccc(C)cc3)CC2)cc1	-26%	-2	15µM*	15µM*	?
CC(CCc1ccccc1)NCc1ccc(Cl)cc1Cl (configuration not stated)	0%	-70*	?	?	3%
CCOc1ccc(CCN2C(=S)N([C@@H](CC(C)C)CN3CCCC3CN3C(=S)NC[C@@H]3Cc3ccc(O)cc3)C[C@@H]2Cc2ccccc2)cc1 (some centres not stated)	0%	?	?	16µM*	-1%
COc1ccccc1-c1cc(C(F)(F)F)n2ncc(C(=O)N3CCc4ccccc4C3)c2n1	10%	i	23µM*	?	2%
COc1cc(NC(=O)Cn2c(=O)n(-c3ccccc3)c(=O)c3c4c(sc32)CCCC4)cc(OC)c1	.	.	-28%	-6%	.

From PubChem BioAssay
